Experimental data: PubChem BioAssay AID2718 (Broad Institute, 2010)
In all, about 320,000 compounds went through this assay and about 480 (0.15%) were called active. Inconclusive results (about 1%) are left out. The sample holds actives, similar compounds and a random draw of the others, so the mix is not that of the screen. Rule as the data show it: active = inhibition above about 26% (passing the limit was not always enough); inconclusive = no clear call, values can overlap the other calls.

Biological target: Histone deacetylase 3 (Homo sapiens) (UniProt O15379)
Test: HDAC3 deacetylase inhibitors, primary screen, biochemical, fluorescence, cell-free homogeneous (AID 2718)
Conditions: recombinant HDAC3, fluorogenic peptide/trypsin coupled, at 8.3 µM, hits give high values

Chain of Histone deacetylase 3 (Homo sapiens) (O15379 whole entry, looked up): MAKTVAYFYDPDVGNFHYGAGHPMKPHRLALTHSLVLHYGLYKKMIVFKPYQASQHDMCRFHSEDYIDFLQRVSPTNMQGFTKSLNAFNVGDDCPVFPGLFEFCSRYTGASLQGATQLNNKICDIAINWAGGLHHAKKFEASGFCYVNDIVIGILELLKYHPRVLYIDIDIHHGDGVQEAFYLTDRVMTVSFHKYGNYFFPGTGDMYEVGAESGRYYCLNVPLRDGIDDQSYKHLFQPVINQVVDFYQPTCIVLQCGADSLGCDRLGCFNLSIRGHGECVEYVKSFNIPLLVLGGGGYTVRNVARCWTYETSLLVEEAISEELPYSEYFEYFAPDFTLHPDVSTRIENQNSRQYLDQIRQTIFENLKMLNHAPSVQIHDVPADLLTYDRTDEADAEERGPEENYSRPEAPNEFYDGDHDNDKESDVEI

| SMILES | inhibition |
| --- | --- |
| CCCCCCCCCCOC(=O)Cn1c(COc2cccc(OC)c2)[n+](C)c2ccccc21 | 17.1% (inactive) |
| CCOC(=O)c1nn(-c2ccccc2F)c2nc(Nc3ccccc3)cc(=O)n12 | 4.54% (inactive) |
| Fc1ccc2cnc(-c3ccccc3)cc2c1 | -0.273% (inactive) |
| CC(=O)c1cccc(OCC(=O)OCC(=O)Nc2cc(S(=O)(=O)N3CCCCC3)ccc2C)c1 | 0.557% (inactive) |
| Cc1cccc(NC(=O)c2ccc(S(=O)(=O)N(C)c3ccccc3)cc2)n1 | 2.21% (inactive) |
| CCN(C[C@H]1N[C@@](CC)(C(=O)OC)[C@H]2C(=O)N(Cc3ccccc3)C(=O)[C@@H]12)S(=O)(=O)c1ccc(C(F)(F)F)cc1 | 4.73% (inactive) |
| CCCc1cc(=O)[nH]c(SCC(=O)Nc2ccc(S(=O)(=O)N3CCCC3)cc2)n1 | 4.11% (inactive) |
| COCCNC(=O)CCCN1C(=O)c2ccccc2Sc2ncccc21 | 2.45% (inactive) |
| Cc1ccc(-c2nn(-c3ccccc3)cc2/C=C2\SC(=S)N(CCCCCC(=O)O)C2=O)o1 | 31.7% (active) |
| O=C(C1=C[C@H](C2CC2)C[C@H](OCc2ccc(CO)cc2)O1)N1CCN(Cc2ccccc2)CC1 | -8.37% (inactive) |
| CCC(=O)c1ccc(OCC(=O)Nc2ccc(N3CCCCC3)cc2)cc1 | -1.33% (inactive) |
| C=CCC[C@@H](Cc1ccc(F)cc1)C(=O)OC[C@@H](C)NC(=O)[C@H](CC=C)CC(=O)N(CCO)Cc1ccccc1 | 2.58% (inactive) |
| COc1ccc(C(=O)NCc2ccccc2C)cc1S(=O)(=O)NC1CCCC1 | 2.42% (inactive) |
| C=CC[C@@H](CC(=O)N[C@H](CO)Cc1ccccc1)C(=O)N[C@@H](COC(=O)[C@@H](CC=C)Cc1ccc(F)cc1)Cc1c[nH]c2ccccc12 | 0.653% (inactive) |
| COc1ccc(N2C(=O)C(CC(=O)Nc3ccc(F)cc3)N(CCc3cccs3)C2=O)cc1 (configuration not stated) | -0.706% (inactive) |
| Cc1ccc(NS(=O)(=O)c2ccc(C(=O)NCCCN3CCOCC3)cc2)cc1 | -2.45% (inactive) |
| Cc1nc2ccc(NC(=O)c3cccc(S(=O)(=O)N4CCOCC4)c3)cc2s1 | -5.18% (inactive) |
| COc1cc(CN2CCC(C(N)=O)CC2)ccc1OCc1ccccc1 | -3.96% (inactive) |
| COc1ccc(C(=O)n2nc(-c3ccc(C)cc3)nc2N)cc1OC | 9.8% (inactive) |
| COc1ccccc1C(=O)NCC(=O)OCC(=O)NNC(=O)c1ccc(Br)cc1 | -9.69% (inactive) |
| Cc1[nH]c2ccccc2c1SCC(=O)Nc1nccs1 | -0.0176% (inactive) |
| CCOC(=O)C1(Cc2cccc(OC)c2)CCN(Cc2csc(C(C)=O)c2)CC1 | 0.985% (inactive) |

| SMILES | inhibition |
| --- | --- |
| CN(C(=O)CSc1cccc[n+]1[O-])C1CCCCC1 | -0.125% (inactive) |
| CC1Sc2ccc(C(=O)NCc3ccccc3Cl)cc2NC1=O (configuration not stated) | 3.12% (inactive) |
| CCCN(CC1CC1)C(=O)COC(=O)c1ccc(C)cc1O | -5.26% (inactive) |
| Cc1ccc(C)c(NC(=O)c2cc(-c3cc(C)cc(C)c3O)n[nH]2)c1 | -1.79% (inactive) |
| COc1ccc(NC(=O)N(C)C[C@H]2Oc3ccc(NC(=O)C4CC4)cc3C(=O)N([C@H](C)CO)C[C@@H]2C)cc1 | 2.07% (inactive) |
| CCCC1CCC(=NNC(=S)NCCc2ccccc2)CC1 (configuration not stated) | -4.85% (inactive) |
| COc1ccc(NC(=O)CNC(=O)Cn2ccc3ccccc3c2=O)c(OC)c1 | -0.211% (inactive) |
| CC(C)CC1(C)NC(=O)N(CC(=O)Nc2ccc3c(c2)OCCO3)C1=O (configuration not stated) | 0.72% (inactive) |
| CCN(CC)CCCNC(=S)N(CCO)Cc1cc2cc3c(cc2[nH]c1=O)OCO3 | 3.65% (inactive) |
| COc1ccc(S(=O)(=O)N(C)C[C@H]2Oc3c(NC(=O)Nc4ccc5c(c4)OCO5)cccc3C(=O)N([C@H](C)CO)C[C@@H]2C)cc1 | 0.282% (inactive) |
| O=C(CN1CCN(C(=S)NC2CCCC2)CC1)Nc1ccc(Oc2ccccc2)cc1 | -5.51% (inactive) |
| O=C(COC(=O)c1ccco1)Nc1ccc(Cl)cn1 | 0.924% (inactive) |
| C[C@H](CO)N1C[C@H](C)[C@@H](CN(C)C(=O)Nc2ccc3c(c2)OCO3)Oc2c(cccc2N(C)C)C1=O | -8.66% (inactive) |
| C=CCC[C@@H](Cc1ccc(F)cc1)C(=O)O[C@H](CNC(=O)[C@H](CC=C)CC(=O)N(CCO)Cc1ccccc1)c1ccccc1 | 48.4% (active) |
| COc1ccc(C(=O)OCc2cc(=O)n3ccsc3n2)cc1F | 0.474% (inactive) |
| C[C@H]1CN([C@@H](C)CO)C(=O)Cc2cc(NS(C)(=O)=O)ccc2O[C@@H]1CN(C)CC1CC1 | -7.37% (inactive) |
| COc1ccc(-c2c(-c3cc(OC)cc(OC)c3)n(C)c3ccc(-c4ccn[nH]4)cc23)cc1 | -1.8% (inactive) |
| Cc1cc(C)n(C(=O)CCNC(=O)c2ccccc2Cl)n1 | -13.4% (inactive) |
| CN(CC(=O)NCCc1ccc(S(N)(=O)=O)cc1)CC(=O)Nc1ccc(Cl)cc1 | 2.8% (inactive) |
| NC[C@H](Cc1ccccc1)NCCc1cc(C(F)(F)F)cc(C(F)(F)F)c1 | 3.54% (inactive) |
| O=C(Nc1cc(S(=O)(=O)N2CCCCC2)ccc1Cl)C1COc2ccccc2O1 (configuration not stated) | -0.0794% (inactive) |
| COc1ccccc1NS(=O)(=O)c1ccc(C)c(C(=O)NNC(=O)c2csc(N3CCOCC3)n2)c1 | -8.84% (inactive) |

| SMILES | inhibition |
| --- | --- |
| Nn1c(SCC(=O)Nc2ccc3c(c2)CCC3)nnc1C1CC1 | 1.79% (inactive) |
| O=C(Cc1ccccc1)Nc1c(Cl)ccc2nsnc12 | 2.55% (inactive) |
| CCN(C(=O)CSc1nnnn1-c1ccc(OC)cc1)C1CCS(=O)(=O)C1 (configuration not stated) | -1.21% (inactive) |
| O=C(Nc1ccccc1)O/N=C1/CCCc2occc21 | -0.26% (inactive) |
| Cc1ccc(S(=O)(=O)N2CCN(C(=O)CN3C(=O)NC(C)(c4ccc(Cl)cc4)C3=O)CC2)c(C)c1 (configuration not stated) | -0.669% (inactive) |
| COc1cc(/C=C/C(=O)OCC(=O)c2ccccc2)cc(OC)c1OC | -7.7% (inactive) |
| C=CCOc1ccc(/C=C2\SC(=S)N(CCC(=O)O)C2=O)cc1 | 6.13% (inactive) |
| COc1ccc(C(=O)COC(=O)C(O)c2ccccc2)c(OC)c1 (configuration not stated) | 8.77% (inactive) |
| COc1ccc2nc3n(c(=O)c2c1)-c1cc(C)ccc1C(=O)NC3Cc1ccc(O)cc1 (configuration not stated) | 4.49% (inactive) |
| CN1CCN(S(=O)(=O)c2cccc(C(=O)O)c2)CC1 | -5.01% (inactive) |
| CCCCCCC(=O)N(O)C1CC(=O)N(c2ccccc2)C1=O (configuration not stated) | 78.3% (active) |
| S=c1[nH]c2ccccc2c2ccccc12 | 2.2% (inactive) |
| Cc1ccc(S(=O)(=O)NCCNC(C)c2ccc(Br)cc2)cc1 (configuration not stated) | 6.4% (inactive) |
| O=C(COc1ccc([N+](=O)[O-])cc1)Nc1ccc(N2CCCC2)cc1 | 54.5% (active) |
| O=C(Cn1c(N2CCN(C/C=C/c3ccccc3)CC2)nc2ccccc21)c1ccccc1 | 11.7% (inactive) |
| COC(=O)c1nc(NC(=O)c2ccc(Cl)cc2)n[nH]1 | 7.09% (inactive) |
| O=C1N(c2ccccc2)C(=Nc2ccccc2)SC12CC2 | 1.18% (inactive) |
| CCN(CC)CCN(C(=O)c1cccc([N+](=O)[O-])c1)c1nc2ccc(OC)cc2s1 | -1.73% (inactive) |
| CSc1ncccc1C(=O)NCC(c1ccco1)N1CCCCC1 (configuration not stated) | -0.371% (inactive) |
| C=C(C)COc1ccc(-c2n[nH]c(C)c2-c2ccccc2)c(O)c1 | 28.9% (active) |
| Cc1nn(C)c(C)c1CN(C(=O)CCc1nnc(Cc2c[nH]c3ccccc23)o1)C(C)C | -1.72% (inactive) |
| Cc1ccc(NC(=O)CN(C)C(=O)c2ccc(Cl)c(S(=O)(=O)NCc3ccco3)c2)cc1 | 1.2% (inactive) |

| SMILES | inhibition |
| --- | --- |
| Cc1ccc(-c2nn(-c3ccccc3)cc2CN(Cc2ccccc2)C(=O)CCC(=O)O)o1 | -11.8% (inactive) |
| COC(=O)c1nc(NC(=O)c2ccccc2)n[nH]1 | 58.7% (active) |
| COc1cc(OC)cc(C(=O)NCC(=O)OCC(=O)NC(C)CCc2ccccc2)c1 (configuration not stated) | -5.18% (inactive) |
| C=CC[C@@H](CC(=O)N[C@H](CO)Cc1ccccc1)C(=O)N[C@H](C)COC(=O)[C@@H](CC=C)Cc1ccc(F)cc1 | 19.7% (inactive) |
| COc1ccccc1-c1sc2ccccc2c1C#CC1(O)CCCCC1 | 14.4% (inactive) |
| O=C(N/N=C\c1ccc(-c2ccc(Cl)c(Cl)c2)o1)C(=O)N1CCCC1 | -2.85% (inactive) |
| Cc1ccc(C(=O)N2CCC(n3nccc3NC(=O)Nc3cccc(F)c3)CC2)cn1 | 4.68% (inactive) |
| C=CC[C@@H](CC(=O)N[C@@H](CO)Cc1ccccc1)C(=O)N[C@H](COC(=O)[C@H](CC=C)CC(=O)OC(C)(C)C)Cc1ccccc1 | 7.81% (inactive) |
| Cc1ccc(NC(=O)C2CC2)cc1S(=O)(=O)N1CCOCC1 | 1.59% (inactive) |
| CCOC(=O)C1Cn2c(nc3c(c2=O)C(C)(CC)Cc2ccccc2-3)S1 (configuration not stated) | -2.26% (inactive) |
| COC(=O)[C@]1(CC(C)C)N[C@H](c2ccc(SC3CCCCC3)cc2)[C@@H]2C(=O)N(C)C(=O)[C@@H]21 | 16% (inactive) |
| O=C(COC(=O)c1cc[n+]([O-])cc1)Nc1ccc(Cl)c(C(F)(F)F)c1 | -1.85% (inactive) |
| COc1cccc(N2CC(NS(=O)(=O)c3cccs3)CC2=O)c1 (configuration not stated) | -2.66% (inactive) |
| C=C(C)COc1ccc(-c2ncncc2-c2ccc(OC)cc2)c(O)c1 | 4.53% (inactive) |
| Cc1cc2c(cc1C)N(C(=O)CN1C(=O)c3ccccc3C1=O)C(C)(C)c1ssc(=S)c1-2 | -10.7% (inactive) |
| CCOc1ccc(N2C(=O)CC(N(O)c3ccccc3)C2=O)cc1 (configuration not stated) | -2.22% (inactive) |
| CCCCOc1ccc(N(CC(=O)NCC2CCCO2)C(=O)CCC(=O)Nc2cc(C)ccn2)cc1 (configuration not stated) | 1.38% (inactive) |
| COc1cccc(NC(=O)C2c3cc(OC)c(OC)cc3C(=O)N(C)C2c2cccnc2)c1 (configuration not stated) | 35.6% (active) |
| O=C(N/N=C/c1ccccn1)c1ccc(S(=O)(=O)N2CCCCCC2)cc1 | -5.66% (inactive) |
| CN(C(=O)c1cccc(NC(=O)C2CCN(C(=O)OC(C)(C)C)CC2)c1)C1CCC1 | -2.89% (inactive) |
| Cc1nnc(SCC(=O)Nc2ccc(S(=O)(=O)Nc3ccc(Cl)nn3)cc2)s1 | 0.425% (inactive) |
